The values that follow come from PubChem BioAssay (EPA / NIEHS).

Records with an inconclusive call do not appear. The source made the active and inactive calls. The calls were made as follows, unless noted: active = hit-call score of the fitted dose curve at least 0.9, where 1 is the maximum; inactive = score below 0.9.

Experiment [1] has as its target human Retinoid X Receptor beta (RXRb), RXRB (gene 6257) (UniProt P28702). The experiment can be described thus: ATG_RXRb_TRANS: Attagene TRANS-FACTORIAL HepG2 Assay for human Retinoid X Receptor beta (RXRb) (AID 2283013; active = hit-call score of the fitted dose curve at least 0.9, where 1 is the maximum). In short, it runs like this:
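HepG2 cells transiently transfected with multiplexed reporter units driven by GAL4-UAS and exogenous chimeric NR-Gal4 proteins; treated 24 h. Reporter mRNA measured by RT-PCR, 6-FAM labelling and capillary electrophoresis; gain-of-signal fitted versus DMSO baseline.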

For experiment [2], the target named is human Thyroid Receptor alpha (THRa1), THRA (gene 7067) (UniProt P10827). The experiment can be described thus: ATG_THRa1_TRANS: Attagene TRANS-FACTORIAL HepG2 Assay for human Thyroid Receptor alpha (THRa1) (AID 2283014; active = hit-call score of the fitted dose curve at least 0.9, where 1 is the maximum). In short, it runs like this: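 HepG2 cells transiently transfected with multiplexed GAL4-UAS reporter units for exogenous chimeric THRa1-Gal4; reporter mRNA measured 24 h after dosing by RT-PCR, 6-FAM labelling, HpaI digestion and capillary electrophoresis. Gain-of-signal fitted versus DMSO baseline.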
Sequence of human Thyroid Receptor alpha (THRa1), THRA (gene 7067) (P10827 whole entry, looked up, the tested form may be a part): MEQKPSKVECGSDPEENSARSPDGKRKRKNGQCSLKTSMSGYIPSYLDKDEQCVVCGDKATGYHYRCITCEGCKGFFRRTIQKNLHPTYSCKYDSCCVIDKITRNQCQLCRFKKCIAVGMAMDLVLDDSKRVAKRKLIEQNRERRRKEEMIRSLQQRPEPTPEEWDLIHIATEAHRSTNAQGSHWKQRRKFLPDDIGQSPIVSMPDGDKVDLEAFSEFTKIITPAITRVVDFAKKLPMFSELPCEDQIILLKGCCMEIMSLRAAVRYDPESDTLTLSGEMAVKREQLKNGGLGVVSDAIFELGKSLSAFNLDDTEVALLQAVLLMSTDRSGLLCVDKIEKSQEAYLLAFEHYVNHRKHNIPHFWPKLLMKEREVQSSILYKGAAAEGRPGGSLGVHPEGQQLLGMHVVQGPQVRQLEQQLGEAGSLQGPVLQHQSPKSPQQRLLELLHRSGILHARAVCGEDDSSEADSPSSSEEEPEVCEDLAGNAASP

Read-out in experiment [3]: E-selectin (Homo sapiens) (UniProt P16581)
Kind of experiment: BSK_3C_Eselectin: BioMAP Diversity Plus: 3C Assay for Eselectin Biomarker Activity (AID 2283015).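 As to outcome: cell surface E-selectin protein quantified by ELISA 24 h after dosing.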 The following applies: primary human endothelial cells (HUVEC); actives raise or lower the signal. In short, it runs like this:
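Primary human umbilical vein endothelial cells (3C system) were dosed with chemical and cell-surface E-selectin measured by ELISA 24 h later. Bidirectional curve fitting used DMSO as negative control and baseline.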

Read-out in experiment [4]: Interleukin-1 alpha (IL1a), IL1A (gene 3552)
The experiment can be described thus: BSK_BE3C_IL1a: BioMAP Diversity Plus: BE3C Assay for Interleukin-1 alpha (IL1a) Biomarker Activity (AID 2283016). To be noted: primary human bronchial epithelial cells; actives raise or lower the signal. The procedure, abridged:
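Human primary bronchial epithelial cells (BE3C system) were dosed with compound and IL-1a measured by ELISA 24 h later. Activity was fitted bidirectionally against DMSO baseline; cytotoxicity was tracked in parallel cultures by SRB total-protein staining.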

Read-out in experiment [5]: Monocyte Chemoattractant Protein-1 (MCP1), CCL2 (gene 6347)
The experiment can be described thus: BSK_4H_MCP1: BioMAP Diversity Plus: 4H Assay for Monocyte Chemoattractant Protein-1 (MCP1) Biomarker Activity (AID 2283018). The following applies: primary human endothelial cells (HUVEC); actives raise or lower the signal. The procedure, abridged: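 Human umbilical vein endothelial cells (4H system) dosed with chemical; MCP-1 measured by ELISA 24 h after dosing. Bidirectional curve fitting against DMSO negative control as baseline; parallel SRB total-protein staining tracks overt cytotoxicity.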

Read-out in experiment [6]: Human Leukocyte Antigen - DR isotype (HLADR), HLA-DRA (gene 3122)
The experiment can be described thus: BSK_3C_HLADR: BioMAP Diversity Plus: 3C Assay for Human Leukocyte Antigen - DR isotype (HLADR) Biomarker Activity (AID 2283019).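 As to outcome: ELISA of cell-surface HLA-DR on HUVEC 24 h after dosing.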 The following applies: primary human endothelial cells (HUVEC); actives raise or lower the signal. The procedure, abridged:
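Primary human umbilical vein endothelial cells (3C system) were dosed with compound and cell-surface HLA-DR was quantified by ELISA at 24 h. Activity was fitted bidirectionally against DMSO as negative control and baseline.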

Read-out in experiment [7]: Monokine induced gamma interferon (MIG), CXCL9 (gene 4283)
Kind of experiment: BSK_3C_MIG: BioMAP Diversity Plus: 3C Assay for Monokine induced gamma interferon (MIG) Biomarker Activity (AID 2283021). The following applies: primary human endothelial cells (HUVEC); actives raise or lower the signal. The procedure, abridged: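 Primary human umbilical vein endothelial cells in the 3C system were exposed to chemical for 24 h, after which MIG was quantified by ELISA. Activity was fitted bidirectionally against DMSO as negative control and baseline.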

Experiment [8] has as its target human Vitamin D Receptor (VDR), VDR (gene 7421) (UniProt P11473). The experiment can be described thus: ATG_VDR_TRANS: Attagene TRANS-FACTORIAL HepG2 Assay for human Vitamin D Receptor (VDR) (AID 2283022; active = hit-call score of the fitted dose curve at least 0.9, where 1 is the maximum). In short, it runs like this:
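HepG2 cells were transiently transfected with multiple GAL4-UAS reporter units, so signal reflects exogenous chimeric receptor-Gal4 activity. After 24 h compound exposure, reporter mRNA was measured by RT-PCR, fluorescent labelling and capillary electrophoresis, fitted for gain of signal versus DMSO.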

Experiment [9] can be described thus: BSK_3C_SRB: Viability Assessment in the BioMAP Diversity Plus: 3C Assay (AID 2283023).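 Also: fitted both ways against DMSO so a hit may be signal rise or drop.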 The following applies: primary human endothelial cells (HUVEC). The procedure, abridged: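 Primary human umbilical vein endothelial cells in the 3C system were read 24 h after compound dosing. Total protein was stained with 0.1% sulforhodamine B after 10% TCA fixation and read at 560 nm, with bidirectional fitting against DMSO as baseline.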

Read-out in experiment [10]: Matrix Metallopeptidase 1 (MMP1), MMP1 (gene 4312)
Kind of experiment: BSK_BE3C_MMP1: BioMAP Diversity Plus: BE3C Assay for Matrix Metallopeptidase 1 (MMP1) Biomarker Activity (AID 2283024). The following applies: primary human bronchial epithelial cells; actives raise or lower the signal. The procedure, abridged:
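Primary human bronchial epithelial cells were dosed with test chemicals, and MMP1 levels were measured by ELISA 24 h later. Data were fitted bidirectionally against DMSO as the negative control and activity baseline.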

Read-out in experiment [11]: Pselectin, SELP (gene 6403)
The experiment can be described thus: BSK_4H_Pselectin: BioMAP Diversity Plus: 4H Assay for Pselectin Biomarker Activity (AID 2283026). To be noted: primary human endothelial cells (HUVEC); actives raise or lower the signal. In short, it runs like this: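 Primary human umbilical vein endothelial cells were exposed to test chemical for 24 h, then cell-surface P-selectin was quantified by ELISA. Activity was fitted bidirectionally against DMSO as negative control and baseline.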

The nature of experiment [12]: BSK_4H_SRB: Viability Assessment in the BioMAP Diversity Plus: 4H Assay (AID 2283027).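 Also: cells exposed to compound for 24 h before staining.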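 As to AC50: curves fitted both ways versus DMSO so AC50 may be loss or gain.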 The following applies: primary human endothelial cells (HUVEC). In short, it runs like this: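 Human umbilical vein endothelial cells were dosed with chemical and, after 24 h, fixed with 10% TCA, stained with 0.1% sulforhodamine B, and read at 560 nm to give total protein as a cytotoxicity measure. Bidirectional fitting relative to DMSO control.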

Experiment [13] in a line: BSK_BE3C_SRB: Viability Assessment in the BioMAP Diversity Plus: BE3C Assay (AID 2283028). The following applies: primary human bronchial epithelial cells. The procedure, abridged:
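Human primary bronchial epithelial cells were exposed to test chemicals for 24 h. Total protein in parallel cultures was then measured by staining with 0.1% sulforhodamine B after 10% TCA fixation, with absorbance read at 560 nm. Activity was fitted bidirectionally against DMSO.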

Read-out in experiment [14]: Thrombomodulin, THBD (gene 7056)
The experiment can be described thus: BSK_3C_Thrombomodulin: BioMAP Diversity Plus: 3C Assay for Thrombomodulin Biomarker Activity (AID 2283029). To be noted: primary human endothelial cells (HUVEC); actives raise or lower the signal. The procedure, abridged:
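Primary human umbilical vein endothelial cells (3C system) were exposed to chemical for 24 h, then thrombomodulin levels were measured by ELISA. Activity was fitted bidirectionally against the DMSO negative control as baseline.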

Read-out in experiment [15]: Urokinase-type plasminogen activator receptor (uPAR), PLAUR (gene 5329)
Kind of experiment: BSK_4H_uPAR: BioMAP Diversity Plus: 4H Assay for Urokinase-type plasminogen activator receptor (uPAR) Biomarker Activity (AID 2283030). To be noted: primary human endothelial cells (HUVEC); actives raise or lower the signal. The procedure, abridged: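 Primary human umbilical vein endothelial cells were exposed to chemical for 24 h before cell-surface uPAR was quantified by ELISA. Activity was fitted bidirectionally against the DMSO negative control baseline.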

Read-out in experiment [16]: Interleukin-8 (IL8), CXCL8 (gene 3576)
Kind of experiment: BSK_3C_IL8: BioMAP Diversity Plus: 3C Assay for Interleukin-8 (IL8) Biomarker Activity (AID 2283020). To be noted: primary human endothelial cells (HUVEC); actives raise or lower the signal. In short, it runs like this: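 Primary human umbilical vein endothelial cells (3C system) were exposed to test chemical for 24 h, then IL-8 was quantified by ELISA. Responses were fitted bidirectionally against DMSO vehicle as baseline.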

Read-out in experiment [17]: Vascular endothelial growth factor receptor 2 (Homo sapiens) (UniProt P35968)
Kind of experiment: BSK_4H_VEGFRII: BioMAP Diversity Plus: 4H Assay for Vascular endothelial growth factor receptor 2 (VEGFR2) Biomarker Activity (AID 2283031). To be noted: primary human endothelial cells (HUVEC); actives raise or lower the signal. In short, it runs like this: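 Primary human umbilical vein endothelial cells in the BioMAP 4H system were dosed with test chemical, and 24 h later VEGFRII was measured by ELISA. Activity was fitted bidirectionally against DMSO as negative control and baseline.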

A short description of experiment [18]: BSK_3C_Vis: BioMAP Diversity Plus: 3C Assay for Morphology Visualization (AID 2283025).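 Also: fitted both ways so gain or loss versus DMSO counts.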 The following applies: primary human endothelial cells (HUVEC). The procedure, abridged:
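Human umbilical vein endothelial cells in the 3C system were imaged by light microscopy 24 h after chemical dosing to record cell morphology. Activity was fitted bidirectionally against DMSO as negative control and baseline; the endpoint serves as a background control.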

Read-out in experiment [19]: Monocyte Chemoattractant Protein-1 (MCP1), CCL2 (gene 6347)
The experiment can be described thus: BSK_3C_MCP1: BioMAP Diversity Plus: 3C Assay for Monocyte Chemoattractant Protein-1 (MCP1) Biomarker Activity (AID 2283017). To be noted: primary human endothelial cells (HUVEC); actives raise or lower the signal. In short, it runs like this: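 Primary human umbilical vein endothelial cells (3C system) were exposed to test chemical for 24 h, after which MCP-1 was quantified by ELISA. Activity was fitted bidirectionally against DMSO as negative control and baseline.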

One may read the AC50 as the concentration at which the activity in the assay is half-maximal.

Sequence of E-selectin (Homo sapiens) (P16581 whole entry, looked up): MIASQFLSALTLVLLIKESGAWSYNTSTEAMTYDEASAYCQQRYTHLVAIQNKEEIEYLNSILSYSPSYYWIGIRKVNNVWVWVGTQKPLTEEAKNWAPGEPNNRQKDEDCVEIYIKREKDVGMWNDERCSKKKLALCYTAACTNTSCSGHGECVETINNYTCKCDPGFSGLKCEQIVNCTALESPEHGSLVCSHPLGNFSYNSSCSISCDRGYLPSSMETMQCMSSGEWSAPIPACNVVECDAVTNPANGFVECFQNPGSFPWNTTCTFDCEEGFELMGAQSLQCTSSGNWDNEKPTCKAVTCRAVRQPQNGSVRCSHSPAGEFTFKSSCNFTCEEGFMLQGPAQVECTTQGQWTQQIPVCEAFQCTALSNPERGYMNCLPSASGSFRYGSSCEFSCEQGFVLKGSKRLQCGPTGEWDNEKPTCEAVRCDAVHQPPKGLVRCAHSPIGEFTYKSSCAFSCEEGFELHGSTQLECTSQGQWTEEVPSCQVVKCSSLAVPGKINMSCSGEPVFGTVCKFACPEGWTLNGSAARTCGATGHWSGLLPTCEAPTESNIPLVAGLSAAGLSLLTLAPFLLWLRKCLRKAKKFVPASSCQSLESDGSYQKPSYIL
Sequence of human Retinoid X Receptor beta (RXRb), RXRB (gene 6257) (P28702 whole entry, looked up, the tested form may be a part): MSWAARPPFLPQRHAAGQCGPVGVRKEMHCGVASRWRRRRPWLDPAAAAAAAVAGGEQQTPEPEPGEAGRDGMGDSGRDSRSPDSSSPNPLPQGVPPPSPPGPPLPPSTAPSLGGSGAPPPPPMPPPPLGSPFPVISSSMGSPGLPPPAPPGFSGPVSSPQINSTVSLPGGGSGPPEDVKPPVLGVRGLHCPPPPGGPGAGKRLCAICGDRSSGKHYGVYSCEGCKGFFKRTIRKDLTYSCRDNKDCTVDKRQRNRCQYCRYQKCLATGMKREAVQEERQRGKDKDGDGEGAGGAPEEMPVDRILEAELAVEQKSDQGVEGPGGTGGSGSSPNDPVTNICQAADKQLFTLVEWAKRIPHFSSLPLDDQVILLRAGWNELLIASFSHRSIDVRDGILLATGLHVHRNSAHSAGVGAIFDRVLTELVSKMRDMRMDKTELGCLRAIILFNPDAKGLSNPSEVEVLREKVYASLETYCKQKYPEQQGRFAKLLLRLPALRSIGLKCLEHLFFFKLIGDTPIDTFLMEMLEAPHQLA
Sequence of human Vitamin D Receptor (VDR), VDR (gene 7421) (P11473 whole entry, looked up, the tested form may be a part): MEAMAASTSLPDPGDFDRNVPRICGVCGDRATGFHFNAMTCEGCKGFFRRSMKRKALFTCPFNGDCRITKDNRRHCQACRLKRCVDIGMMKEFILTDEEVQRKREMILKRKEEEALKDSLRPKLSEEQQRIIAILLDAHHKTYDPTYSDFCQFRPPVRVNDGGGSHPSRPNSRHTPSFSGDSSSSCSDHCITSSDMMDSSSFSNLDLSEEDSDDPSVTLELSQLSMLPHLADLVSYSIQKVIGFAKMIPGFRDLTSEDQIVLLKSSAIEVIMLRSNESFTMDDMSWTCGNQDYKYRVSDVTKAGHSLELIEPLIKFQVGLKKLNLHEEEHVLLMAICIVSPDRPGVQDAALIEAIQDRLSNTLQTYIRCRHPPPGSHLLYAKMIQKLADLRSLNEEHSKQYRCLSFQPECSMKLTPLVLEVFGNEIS

With `CCNc1ccccc1`, the molecule was classed as inactive in [1], in [2], in experiment [3], in experiment [4], in [5] and in [6]. The result in experiment [7], in experiment [8], in [9], in experiment [10], in [11] and in experiment [12] was inactive. In addition, the outcome in experiment [13], in [14] and in experiment [15] was inactive.

On to `CC(C)=CCCC(C)CCO` (centres undefined), for which the result in [3], in experiment [4], in [5], in experiment [6], in experiment [16] and in experiment [7] was inactive. The result in experiment [9], in [10], in experiment [11], in experiment [13], in [14] and in experiment [15] was inactive. For the same molecule, the outcome in [17] was inactive.

As to `Cc1c(-c2cccnc2)c2ccccc2n1CCCCC(=O)O`, the result in [1], in experiment [3], in experiment [4], in experiment [5], in [6] and in experiment [16] was inactive. For the same molecule, the result in experiment [7], in experiment [9], in [10], in [18], in experiment [11] and in experiment [12] was inactive. Further, the outcome in experiment [13], in experiment [14] and in experiment [15] was inactive.

Turning to `C=CC(=C)CCC=C(C)C`, the molecule was called inactive in [1], in experiment [3], in experiment [4], in experiment [19], in experiment [6] and in [16]. The result in experiment [7], in experiment [8], in [9], in [10], in experiment [18] and in experiment [11] was inactive. Moreover, the result in [12], in experiment [13], in experiment [14], in [15] and in [17] was inactive.

Turning to `CNS(=O)(=O)c1cc(C(=O)N2CCC(CCN3C4CCC3CC(n3c(C)nc5ccccc53)C4)(c3cccc(F)c3)CC2)c(Cl)cc1F` (centres undefined), the molecule was called inactive in experiment [1], in experiment [2], in experiment [3], in experiment [4], in experiment [5] and in experiment [7]. Besides, the outcome in experiment [13], in experiment [14] and in experiment [17] was inactive. The AC50 in experiment [6] is 28.9 µM (active); in [9], 20.6 µM (active); in [10], 20 µM (active); in experiment [11], 13.2 µM (active); in [12], 11.8 µM (active); in experiment [15], 0.148 µM (active).

As for `CCn1nc(Cc2ccccc2)cc1C1CCN(C[C@H]2C[C@H](N(C)[C@@H](C(=O)O)C(C)C)C[C@@H]2c2cccc(F)c2)CC1`, the outcome in experiment [3], in experiment [4], in experiment [19], in experiment [6], in [16] and in experiment [7] was inactive. For the same molecule, the molecule was classed as inactive in [8], in experiment [9], in experiment [10], in [11], in [12] and in experiment [13]. Also, the result in [14], in [15] and in experiment [17] was inactive.

For the molecule `O=c1n(CC2CO2)c(=O)n(CC2CO2)c(=O)n1CC1CO1` (centres undefined), the molecule was classed as inactive in experiment [2], in [4], in experiment [7], in [8], in experiment [10] and in experiment [13]. Besides, the result in experiment [14] and in experiment [15] was inactive. Moreover, the AC50 is 16.1 µM (active) in experiment [3]; 21.5 µM (active) in [6]; 17.5 µM (active) in experiment [9]; 39 µM (active) in experiment [18]; 11.8 µM (active) in [11]; 15.1 µM (active) in experiment [12].
